According to PubChem BioAssay AID624309 (Sanford-Burnham Center for Chemical Genomics, 2012):
Out of some 2,000 compounds screened, about 260 (13%) were called active. Cut-off read from the data, not from the text of the source: active = inhibition mostly above about 42% (no sharp cut-off); inactive = mostly below about 42%. The list is a sample of the results.

system: Nicotinate mononucleotide adenylyltransferase NadD (Staphylococcus aureus N315); experiment: S. aureus NadD enzyme activity blockers – biochemical, colorimetric, single concentration, confirmation (AID 624309); conditions: purified S. aureus NadD, colorimetric enzyme assay; at 20 µM; stronger effect = higher value

Row | Compound | inhibition
1 | C#Cc1cc(N2CCN(C(=O)c3ccoc3)CC2)n2nc(-c3cccc(Cl)c3)cc2n1 | 25.9% (inactive)
2 | Cc1cc(O)c(C(=O)/C=C/c2c(F)c(F)c(F)c(F)c2F)c(=O)o1 | 12.9% (inactive)
3 | CCc1ccc(-n2c(=S)sc3c(=O)n(-c4ccccc4OC)c(=S)[nH]c32)cc1 | 5.54% (inactive)
4 | COc1cccc(OCc2cc(/C=N/NC(=O)c3nc(Cl)c(Cl)c(N)c3Cl)ccc2OC)c1 | 25.3% (inactive)
5 | O=C(Nc1nnc(-c2ccccc2)o1)c1cc(-c2cccs2)nc2ccccc12 | 55.5% (active)
6 | CCOC(=O)C1=C(C)Nc2sc(C(=O)c3ccc(Br)cc3)c(N)c2C1c1ccc(C(=O)OC)cc1 (centres undefined) | 8.7% (inactive)
7 | Cn1c2ccccc2c(=O)c2c(=O)n(Cc3ccco3)c(COc3ccccc3)nc21 | 10.4% (inactive)
8 | Cc1nn(-c2ccccc2)c(C)c1/C=N/NC(=O)CSc1nc2ccccc2c(=O)n1-c1ccccc1 | 8.17% (inactive)
9 | COc1ccc(C2=NN(C(=O)CSc3nc(=O)n4ccc(C)cc4n3)C(c3ccc(C)cc3)C2)cc1 (centres undefined) | 18.2% (inactive)
10 | Cc1ccc(Cn2c(C)nc3c(c2=O)c2nc4ccccc4nc2n3Cc2ccco2)cc1 | 11.8% (inactive)
11 | C/C(=N\NC(=O)CNc1cccc2ccccc12)c1ccc(Br)s1 | 8.07% (inactive)
12 | O=C1NC[C@H](Cc2ccc(O)cc2)N(C[C@@H]2CCCN2C[C@H](Cc2ccccc2)N2C[C@H](Cc3ccccc3)N(CC3CCCCC3)C(=O)C2=O)C1=O | 38.1% (inactive)
13 | CCN(CC)C(=O)c1sc2nc(-c3ccccc3)ccc2c1N | -11.1% (inactive)
14 | Cc1ccc(Cn2nnc3c(=O)[nH]c(C4CCN(S(=O)(=O)/C=C/c5ccccc5)CC4)nc32)cc1 | 37% (inactive)
15 | CC(=O)Nc1ccc(Nc2cc(C)nc(Nc3ccc(NC(C)=O)cc3)n2)cc1 | 9.22% (inactive)
16 | COc1ccc(Cl)cc1C(=O)NNC(=S)NC(=O)/C=C/c1ccco1 | -2.56% (inactive)
17 | Cc1ccc(-c2cc(C(=O)N/N=C/C=C/c3ccco3)c3ccccc3n2)cc1C | 4.81% (inactive)
18 | Cc1cc(C)c2nc(-c3cccnc3)cc(C(=O)Nc3ccc(S(=O)(=O)Nc4onc(C)c4C)cc3)c2c1 | 64% (active)
19 | CC(C)c1ccc2c(c1)c(SC(C)(C)C)c(CC(C)(C)C(=O)O)n2Cc1ccc(Cl)cc1 | 28.1% (inactive)
20 | O=C(NCC(=O)N1CCN(c2ccccc2O)CC1)c1ccc2ccccc2c1 | 34.8% (inactive)
21 | O=C(Nc1cccc(-c2nc3ccccc3[nH]2)c1)c1ccc(C(=O)Nc2cccc(-c3nc4ccccc4[nH]3)c2)cc1 | 34.9% (inactive)
22 | CCCCCCC(=O)Nc1nc(C)c(-c2csc(Nc3cc(Cl)ccc3OC)n2)s1 | 5.75% (inactive)
23 | CCOc1cc(/C=C2/N=C(c3ccc(C(C)(C)C)cc3)OC2=O)cc(Cl)c1OS(C)(=O)=O | 11.4% (inactive)
24 | NC(CSC(c1ccccc1)(c1ccccc1)c1ccc(-c2ccccc2)cc1)C(=O)O (centres undefined) | 54.7% (active)
25 | Cc1oc2c(C)c3oc(=O)c(CC(=O)N[C@@H](CC(C)C)C(=O)N[C@@H](Cc4ccccc4)C(=O)O)c(C)c3cc2c1C | 43.8% (inactive)

Row | Compound | inhibition
26 | CC(C)Oc1ccc(/C=C(\NC(=O)/C=C/c2ccco2)C(=O)NCCc2nc3ccccc3[nH]2)cc1 | 37.9% (inactive)
27 | CC(C)(C)C(=O)Nc1ccc(C(=O)N/N=C/c2ccccc2OC(=O)c2ccc(Cl)cc2Cl)cc1 | 0.49% (inactive)
28 | C=CC1=C(C(=O)O)N2C(=O)[C@@H](NC(=O)/C(=N/OCC(=O)O)c3csc(N)n3)[C@H]2SC1 | 95.8% (active)
29 | Cc1cc(C)c(S(=O)(=O)NN=C2c3ccccc3[C@H]3Cc4csc[n+]4[C@@H]23)c(C)c1 | 30.1% (inactive)
30 | C[C@H](CO)N1C[C@H](C)[C@H](CN(C)C(=O)Nc2ccc(C(F)(F)F)cc2)Oc2c(NC(=O)c3ccncc3)cccc2C1=O | 27.5% (inactive)
31 | Cc1ccc(C(=O)COC(=O)c2cccc(N3C(=O)c4c(C)nc5ccccc5c4C3=O)c2)cc1C | 0.6% (inactive)
32 | S=c1[nH]nc(-c2cccs2)n1/N=C/c1cn(-c2ccccc2)nc1-c1ccc(Cl)cc1 | 6.28% (inactive)
33 | Cc1ccc(C(=O)Oc2coc(CSc3nnc(NC(=O)c4cccs4)s3)cc2=O)cc1C | 13.8% (inactive)
34 | CC(C)CC1C(=O)N(Cc2cn(Cc3ccco3)nn2)CCS(=O)(=O)N1Cc1ccc(-c2ccc(Cl)c(Cl)c2)cc1 (centres undefined) | 35% (inactive)
35 | Cc1cc2nc(-c3ccco3)c(Cc3cccc(F)c3)n2c(C)c1Br | 22.4% (inactive)
36 | COc1ccc(NS(=O)(=O)c2cc(NC(=O)CC(=O)c3ccc([N+](=O)[O-])cc3)ccc2C)cc1 | 28.1% (inactive)
37 | O=C(Nc1ccc(NC(=O)c2cccs2)cc1)c1ccc2ccccc2c1 | -0.66% (inactive)
38 | Cc1cc(C(=O)CSc2nc(N)cc(=O)[nH]2)c(C)n1CCc1ccc(Cl)cc1 | 21.5% (inactive)
39 | O=C(NC(Cc1c[nH]c2ccccc12)C(=O)N/N=C/c1ccc(Br)cc1)c1cccs1 (centres undefined) | 25.7% (inactive)
40 | Cc1ccc2nc(/C(C#N)=C\c3ccc(OC(=O)c4cccs4)cc3)[nH]c2c1 | 21% (inactive)
41 | CCCCCCc1cc2cc(-c3nnc(-c4ccccc4)o3)c(=O)oc2cc1O | -1.61% (inactive)
42 | O=C(COc1ccc(/C=N/NC(=O)c2ccc(O)cc2)cc1)Nc1ccc([N+](=O)[O-])cc1 | 15.9% (inactive)
43 | CCC(c1nnnn1Cc1ccco1)N(Cc1cc2cc(OC)ccc2[nH]c1=O)C1CCCCC1 (centres undefined) | 14.9% (inactive)
44 | Cc1nc(N2CCN(c3ccccn3)CC2)c2c(C)c(C(=O)Nc3ccc(F)c(Cl)c3)sc2n1 | 3.33% (inactive)
45 | O=C(CSc1nnc(-c2cccnc2)n1Cc1ccco1)c1ccc(Cl)c(Cl)c1 | 32.6% (inactive)
46 | c1ccc(-c2nccc(-c3ccc(-n4cnc5ccccc54)cc3)n2)nc1 | 16.5% (inactive)
47 | Cc1ccc(-n2c(SCC(=O)N/N=C/C=C/c3ccccc3[N+](=O)[O-])nc3ccccc3c2=O)cc1 | 3.65% (inactive)
48 | O=C(COC(=O)c1ccc(Oc2ccccc2)cc1)Nc1nnc(-c2ccccc2)o1 | 72.6% (active)
49 | Cc1ccc(C(=O)NNC(=O)c2cc3cc4ccccc4nc3s2)cc1 | 65.5% (active)
